The structures appear in SMILES notation. Hit rate of the full screen: of about 320,000 compounds, about 2,100 (0.66%) were called active. Not shown: some 53% with an inconclusive outcome. Calls follow the shape of the dose curve; as a rule, active = well fitted inhibition curve with a large enough effect in the signal ratio, with a control signal flat (not every such curve was filed as active); inconclusive = small, poorly fitted or top-dose-only effect, or effect the other way, or a change in a side signal; inactive = flat fitted curve, though single readings scatter; the % refers to the signal ratio. For the sample, actives were picked, then their nearest neighbours and some compounds at random.
Potency is read from the fitted curve at half-maximal effect.

The nature of the experiment: qHTS Assay for Lipid Storage Modulators in Drosophila S3 Cells.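 As to cell number change: cells counted by Cell Tracker Red CMTPX staining in the red channel.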 The conditions noted are these: BODIPY lipid droplet fluorescence, 18-24 h, cells fed with added oleic acid; cell number change: measured here: cell count max response; series mostly up to 46.1 µM. An outline of the steps: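 Laser-scanning cytometry quantifies lipid droplet accumulation (500–530 nm total intensity; droplet/cell object ratio) in oleic acid-fed (400 uM added) Drosophila S3 cells treated with a concentration series. 20 uM Triacsin C defined 100% inhibition.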
On the technique in general: Quantitative high-throughput screening tests each substance at several concentrations.
For the molecule `CN(Cc1c(C(=O)N/N=C/c2ccc(O)cc2)nnn1-c1nonc1N)c1ccccc1`, the Potency entry is “inactive” and the cell number change is -9.24%.
Consider `COCCCn1c(C(=O)NCCN2CCOCC2)cc2c(=O)n3ccccc3nc21`, for which the Potency was 1.84 µM (active) and the cell number change is 5.41%.
On to `N=c1oc2ccccc2cc1C(=O)Nc1ccccc1`, for which the Potency result is “inactive” and the cell number change came out at 8.78%.
For the molecule `Cc1ccc(C(=O)NNC(=O)c2ccc(S(=O)(=O)N3CCOCC3)cc2)cc1`, the Potency result is “inactive” and the cell number change came to 13.5%.
For `CC(C)(C)OC(=O)N[C@@H](CCCCNC(=O)OCc1ccccc1)c1nnc([C@H](CCCCNC(=O)OCc2ccccc2)NC(=O)OC(C)(C)C)o1` the same measures were “inactive” and -3.75%.
With `CC(=O)N/C(=C/c1ccccc1)C(=O)NCCO`, the Potency entry is “inactive” and the cell number change is 7.72%.
Taken in the same sequence, the figures for `CCN(CC)CCNC(=O)c1cc(Br)c(N)cc1OC` were “inactive” and 6.76%.
Regarding `COC(=O)c1ccccc1NC(=O)CSc1nc(O)cc(=O)n1C1CCCC1`, the Potency result was “inactive” and the cell number change was 6.94%.
Taken in the same sequence, the figures for `CS(=O)(=O)Cc1ccc(C(=O)N(CCc2ccccc2)Cc2ccccc2)cc1` were “inactive” and -0.348%.
Consider `CCOC(=O)Cc1csc(NC(=S)NC(=O)c2ccc(F)cc2)n1`, for which the Potency was 10.3 µM (active) and the cell number change is -14.9%.
In the case of `CN(C)S(=O)(=O)c1cccc(-c2nnc(SCC(=O)NCCCCCC(=O)O)n2-c2ccc(F)cc2)c1`, the Potency result was “inactive” and the cell number change was 5.6%.
In the case of `O=C(NNS(=O)(=O)c1ccccc1)c1cnn(-c2ccccc2)c1-n1cccc1`, the Potency entry was “inactive” and the cell number change was 9.3%.
In the case of `O=C(O)c1ccccc1NC(=O)C1CCCO1` (stereo not drawn), the Potency was 23.1 µM (active) and the cell number change is -12.3%.
Turning to `COc1cccc(NC(=O)CN(C)C(=O)c2ccccc2-c2nc3ccccc3s2)c1`, the Potency result is “inactive” and the cell number change stood at -6.15%.
As to `CCOC(=O)c1c(C)nc2ccccc2c1C`, the Potency result was “inactive”.
In the case of `O=C1/C(=C/c2ccc(Cl)cc2)SC(=S)N1CCC(=O)N1CCCCC1CCO` (stereo not drawn), the Potency result was “inactive” and the cell number change came to -22.1%.
Turning to `CCOC(=O)c1c(NC(=O)c2ccc(S(=O)(=O)N3CCOCC3)cc2)sc2c1CCN(C(C)C)C2`, the Potency entry was “inactive” and the cell number change was 6.84%.
Consider `COc1ccc(CN2CCSCC2)cc1C`, for which the Potency was 23.1 µM (active) and the cell number change is 8.44%.
Regarding `Cc1cccc(NC(=O)c2ccc3c(=O)n(CC4CCCO4)c(=S)[nH]c3c2)c1` (stereo not drawn), the Potency is 2.91 µM (active) and the cell number change was 0.855%.
For `C=CCn1c(SC(F)F)nc2scc(-c3ccco3)c2c1=O` the same measures were 0.058 µM (active) and 0.451%.
With `COc1ccccc1N1CCN(CC(O)COc2ccc3c(c2)CCC3)CC1` (stereo not drawn), the Potency result was “inactive” and the cell number change was 1.49%.
On to `CCOc1ccccc1N1C(=O)c2ccc(C(=O)Nc3cccnc3)cc2C1=O`, for which the Potency result is “inactive”.
Consider `Cc1ccc(C)c(S(=O)(=O)NCc2ccc(C(=O)N3CC(C)OC(C)C3)cc2)c1` (stereo not drawn), for which the Potency entry is “inactive” and the cell number change was -9.56%.
Take `COc1ccc(C(C)=O)cc1COC(=O)c1cc(=O)c2ccccc2o1`: the Potency is 18.4 µM (active) and the cell number change is 5.13%.
Take `O=C(COc1ccc(Cl)cc1Cl)N/N=C/c1ccc(OC2OC(CO)C(O)C(O)C2O)cc1` (stereo not drawn): the Potency entry is “inactive” and the cell number change is 14.9%.
Take `COc1cc(NC(=O)c2ccccc2)c(OC)cc1NC(C)=O`: the Potency entry was “inactive” and the cell number change is -0.51%.
For `CC12CCC(C(=O)NCc3ccccc3)(OC1=O)C2(C)C` (stereo not drawn) the same measures were “inactive” and -20.7%.
As to `C[N+]1(CCCCSc2ccc(O)cc2)CCCCC1`, the Potency was 4.61 µM (active) and the cell number change worked out at -4.93%.
With `COc1ccc(NC(=O)CN2CCN(CC(=O)Nc3ccc(F)cc3)CC2)c(OC)c1`, the Potency is 18.4 µM (active) and the cell number change was determined as 21.1%.
For `O=C(O)CSc1nnc(-c2ccc(Cl)cc2Cl)n1-c1ccccc1` the same measures were “inactive” and 9.07%.
Regarding `COc1ccccc1CNS(=O)(=O)c1c(C)[nH]c(C)c1C(=O)N1CCCC1`, the Potency entry was “inactive”.
In the case of `O=C(NCCOc1nc(N2CCOCC2)nc(N2CCOCC2)n1)Nc1ccccc1`, the Potency entry was “inactive” and the cell number change was -14.8%.
Taken in the same sequence, the figures for `COc1c2ccc(C(=O)NCCCCc3ccccc3)cc2nn1C` were “inactive” and -13.1%.
For the molecule `CCOC(=O)c1nn(-c2ccc(C)c(C)c2)c(=O)c(C#N)c1C`, the Potency result was “inactive” and the cell number change was determined as -19.4%.
With `COc1cc(/C=C/C(=O)OCC(=O)c2c[nH]c3ccccc23)ccc1OC(F)F`, the Potency result was “inactive” and the cell number change was -14.2%.
For the molecule `COc1cc2c(cc1OC)C(c1ccc(O)cc1)NCC2` (stereo not drawn), the Potency entry is “inactive” and the cell number change is -6.35%.
In the case of `CCS(=O)(=O)c1ccc2c(c1)NC(=O)C(CCO)O2` (stereo not drawn), the Potency entry was “inactive” and the cell number change stood at 7.6%.
As to `CC(=O)N1CCN(S(=O)(=O)c2cccc(C(=O)OCN3C(=O)c4ccccc4C3=O)c2)CC1`, the Potency entry was “inactive” and the cell number change was found to be 22.4%.
Turning to `Cc1ccc(CS(=O)Cc2ccc(C(=O)N3CCN(c4ccccc4)CC3)o2)cc1` (stereo not drawn), the Potency entry was “inactive”.
Regarding `CCn1c(=O)c2sccc2n2c(CCCC(=O)N3CCN(c4ccccn4)CC3)nnc12`, the Potency is 23.1 µM (active) and the cell number change is -5.66%.
Take `O=C(NCCS(=O)(=O)N1CCN(c2ccc(F)cc2)CC1)C1CC(=O)N(c2ccccc2)C1` (stereo not drawn): the Potency result is “inactive” and the cell number change was 4.61%.
`CCn1cc(CN2CCC(Oc3ccc(C(=O)N4CCCCC4)cc3)CC2)cn1`: the Potency entry was “inactive”.
For `CC(C)(C)C(=O)N1CCN(c2ccc(NC(=O)c3ccc([N+](=O)[O-])o3)cc2)CC1`, the Potency result was “inactive” and the cell number change is 19.6%.
For `Cc1csc(NC(=O)c2ccc3ccccc3n2)n1` the same measures were “inactive” and 7.3%.
For `CC1CCCCC1NC(=O)c1ccc(S(=O)(=O)N2CCCC2)cc1` (stereo not drawn), the Potency result is “inactive” and the cell number change was 25.1%.
For `COc1ccc(C(c2nnnn2C(C)C)N2CCN(C(=O)c3ccco3)CC2)cc1` (stereo not drawn) the same measures were 0.0259 µM (active) and 10.1%.
`COc1ccc(Nc2ccncc2[N+](=O)[O-])cc1`: the Potency result is “inactive” and the cell number change is 12.3%.
On to `CCOC(=O)C1CCN(C(=O)C(CCSC)NC(=O)COc2ccccc2)CC1` (stereo not drawn), for which the Potency entry was “inactive” and the cell number change stood at 22.1%.
On to `CCCc1cc(=O)oc2cc(C)cc(OCC(=O)NCc3ccncc3)c12`, for which the Potency result was “inactive” and the cell number change was 4.58%.

The values above are taken from PubChem BioAssay AID2685 (National Center for Advancing Translational Sciences (NCATS), 2010).
